Pf growth 96h = P. falciparum growth inhibition at 96 hour, primary screen for plastid delayed-death inhibitors. AID 504834. Potency, µM (top dose mostly 28.7 µM), most hits filed as inhibitors. P. falciparum luciferase reporter growth, 96 h. 320,000 tested, 6.9% active
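P. falciparum expressing integrated firefly luciferase grown in erythrocytes (2% hematocrit, 0.05% parasitemia final) with compounds for 96 hours at 37 C, 5% CO2. Growth inhibition read as loss of luminescence after adding luciferase detection reagent.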
Sm TGR inh = blocks Schistosoma mansoni thioredoxin glutathione reductase; Q962Y6; Potency, µM (series often up to 114 µM), hits mostly inhibitors; 360,000 tested, 3% active; purified TGR, DTNB reduction, TNB absorbance 405 nm; note: nearly all actives have a fitted effect of over 60% in size
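TGR 20 nM + NADPH 100 uM (dispensed conc.), cpd preinc 15 min RT; start with NADPH (500 uM addition) then DTNB (15 mM addition). Kinetic TNB absorbance, 405 nm filter. Four-parameter Hill fit across titration.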
SARS PLP yeast = blocks SARS-CoV papain-like protease in a yeast assay; 330,000 tested, 0.19% active; AID 485353; S. cerevisiae expressing SARS-CoV PLpro, growth rescue; Potency, µM (top dose mostly 32.9 µM), most hits filed as activators; calls by dose curve; note: nearly all actives have a fitted effect of over 55% in size
Pf growth 48h = P. falciparum growth inhibition at 48 hours (one generation). P. falciparum luciferase growth in erythrocytes, 48 h. Potency, µM (top dose mostly 28.7 µM), actives largely listed as inhibitors. 310,000 tested, 5.9% active. AID 504832
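Luciferase-expressing P. falciparum in infected erythrocytes (2% hematocrit, 0.1% parasitemia final) in RPMI 1640/0.5% Albumax were exposed to compound for 48 hours at 37 C, 5% CO2; growth read as luminescence.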
A number is an active result; – = inactive; ? = inconclusive; · = no result given; [ ] = remark or other dose. An excerpt weighted towards active compounds, which were near 12% of everything screened. Unless noted, calls come from the whole dose curve; as a rule, active = well fitted curve in the direction sought with a large enough effect; inconclusive = small, poorly fitted or top-dose-only effect, or another doubt; inactive = no such curve, though single readings can be large; an effect the other way counts as inactive or inconclusive.

SMILES	Pf growth 96h	Sm TGR inh	SARS PLP yeast	Pf growth 48h
Nc1nc(SCc2nc3sc4c(c3c(=O)[nH]2)CCCC4)n[nH]1	–	–	–	–
Oc1c(Br)cc(Br)cc1CNc1cccc2cccnc12	?	1.8µM	–	?
NC(=O)c1c(NC(=O)CSc2nnc(-c3ccccc3)n2CC2CCCO2)sc2c1CCC2 (stereo not drawn)	?	28.2µM	–	–
CC(=O)Nc1ccc(S(=O)(=O)Oc2ccc(/C=N/NC(=O)c3ccc(Cl)cc3)cc2)cc1	?	–	–	13µM
Cc1ccc(N=C2SC(C(=O)Nc3ccc(OC(F)(F)F)cc3)C(N)=C2C(=O)Nc2c(C)cc(C)cc2C)cc1 (stereo not drawn)	12µM	–	–	?
CCOc1ccccc1N(C(=O)c1snc(C(N)=O)c1N)C(C(=O)NC1CCCC1)c1ccco1 (stereo not drawn)	–	–	–	?
COc1ccc(N2CC(O)=C(c3nc(-c4ccccc4)cs3)C2=N)cc1	0.47µM	–	–	?
O=C(c1cnn2ccccc12)N(Cc1ccco1)C1CCCC1	10µM	–	–	·
O=C(CCNS(=O)(=O)c1ccc(OC(F)(F)F)cc1)NC1CC1	·	·	–	·
COc1ccc(CNC(=O)c2ccc(Cn3cc(Cl)cn3)o2)cc1	–	14.1µM	–	–
Cc1ccc(-c2cc(C(=O)Nc3cccnc3)c3ccccc3n2)o1	4.7µM	–[11.4 µM]	–	·
O=C(c1ccccc1F)N1CCN(c2ccccc2)CC1	–	–	–	–
O=C1CSC(=NC2CCCCC2)N1	?	–	–	–
C=C[C@H]1CN2CC[C@H]1C[C@H]2[C@H](O)c1ccnc2ccccc12	?	–	·	0.15µM
CCOC(=O)C1CCN(C(=O)COc2ccc(Br)cc2)CC1	–	–	–	?
CC(=O)c1cccc(NC(=O)c2cc(-c3ccco3)nc3ccccc23)c1	–	25.1µM	–	–
CC1=CCC(C(=O)O)C(C(=O)NC2CCCCC2)C1 (stereo not drawn)	–	–	–	–
COc1ccc(C(=O)/C=C/C(=O)N(Cc2ccc(F)cc2)C(C(=O)NC2CCCCC2)c2ccncc2)c(O)c1 (stereo not drawn)	–	–	–	5.2µM
COc1ccc(NC2CC(=O)N(c3cccc([N+](=O)[O-])c3)C2=O)cc1 (stereo not drawn)	?	56µM	–	–
COCCOC1CCN(C(=O)c2cc(COc3ccc(F)cc3F)on2)CC1	?	–	–	–
O=C1Nc2ccccc2/C1=N\N=C\C1=C(N2CCOCC2)C(=C\c2ccccc2)/CC1	2.9µM	45µM	–	?
CC(C)C[C@H](NC(=O)c1nc[nH]c1C(=O)NCc1ccc(CNC(=O)OC(C)(C)C)cc1)C(=O)OCc1ccccc1	?	–	–	?
Cc1ccc(S(=O)(=O)CNC(=S)c2cccc(Cl)c2)cc1	–	3.5µM	–	–
C[C@H](CO)N1C[C@H](C)[C@@H](CN(C)Cc2ccccc2)Oc2ccc(NC(=O)CCCCCC(=O)Nc3ccccc3N)cc2C1=O	·	·	–	·
Cc1ccc(-c2ccc(=O)n(CC(=O)NCCc3ccc(Cl)cc3)n2)cc1	·	–	·	·
SMILES	Pf growth 96h	Sm TGR inh	SARS PLP yeast	Pf growth 48h
CC12CCC(=O)N1C(C(=O)Nc1nc(-c3ccccc3Cl)cs1)CS2 (stereo not drawn)	?	–	–	?
C=CCC1(C#N)C(SC)=NC2=C(C(=O)CC(C)(C)C2)C1c1ccc(Br)cc1 (stereo not drawn)	?	–	–	2.94µM
CC(=O)N=c1sccn1CC(O)c1ccc(Br)cc1 (stereo not drawn)	–	–	–	?
Cn1c(O)c(/C=N/NC(=O)c2cc3ccccc3cc2O)c2ccccc21	?	–	–	?
COc1ccc(C(=O)C(C)(C)NO)cc1	–	–	–	?
COc1ccc(NC(=O)/C(Cl)=C(/Cl)S(=O)Cc2ccc(Cl)cc2)cn1 (stereo not drawn)	?	0.1µM	–	–
CC(=O)Nc1cccc(C2=CC(c3ccco3)n3ncnc3N2)c1 (stereo not drawn)	–	12.6µM	–	–
COc1ccc(NC(=O)CC(C(=O)O)C(C)c2ccccc2)cc1 (stereo not drawn)	?	–	–	–
O=C(N/N=C\c1ccco1)c1cncc(Br)c1	–	–	–	–
CCN1C(=O)[C@H]2[C@@H](c3ccc(C)cc3)N3C(=O)N(c4cccc(Cl)c4)C(=O)[C@@]3(CC(C)C)[C@H]2C1=O	8.28µM	–	–	?
O=C(O)CCc1ccc(-c2ccccc2)n1-c1cccc(C(=O)O)c1	–	11µM	–	–
CCc1ccccc1NC(=O)CCS(=O)(=O)c1cccc2nonc12	·	–	·	·
Cc1ccc(C(=O)NCC(c2ccc3c(c2)OCO3)N2CCOCC2)cc1C (stereo not drawn)	·	–	·	·

From PubChem
